# Assay results: PubChem BioAssay (NCI)
# This is part of a sample that, as a whole, favours compounds with a hit. Of some 83,000 tested, about 20% had one in any assay.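 Interpretation: 100, growth as untreated; towards 0, rising growth inhibition; 0, no net growth; 0 to -100, cell death. Compounds scoring below 10 were considered active.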 Activity calls are given as the source filed them.
# Test system: HL-60(TB) leukemia
# Assay: NCI-60 one-dose screen, 48 h (100 = growth as untreated, 0 = no growth, -100 = all killed)
# Details: 10 µM unless noted
row,SMILES,growth
1,CC(=O)Oc1ccccc1C(=O)N=C1[Se]CCCN1C(=O)c1ccccc1OC(C)=O,12.7% (inactive)
2,CCCCCCCCN(CCCCCCCC)C(=N)c1ccnc2ccccc12,-68.5% (active)
3,O=c1[nH]n(-c2ccccc2)c(=O)cc1Cl,103% (inactive)
4,O=c1c2cc(C(F)(F)F)ccc2sc2c(NCCCNCCO)nc3ccccc3c12,-19% (active)
5,COc1ccc2c(c1)/C(=C/c1sc(=S)n(Cc3ccco3)c1O)C=N2,3.03% (active)
6,O=C1c2cc3c(cc2-c2c1c1ccc(Cl)cc1c(=O)n2C[C@H](O)[C@@H](O)[C@H](O)CO)OCO3,-5.75% (active)
7,O=S1(=O)NCCN1CCNc1nccc(-c2c(-c3cccc(O)c3)nc3sccn23)n1,111% (inactive)
8,C#CCSc1nnnn1-c1ccccc1,92.7% (inactive)
9,O=C(/C=C\c1ccc(OCCCCCC[P+](c2ccccc2)(c2ccccc2)c2ccccc2)cc1)c1ccc2c(c1)OCCO2,-13.2% (active)
10,O=C(Cc1ccc(/C=C/C(=O)c2ncc[nH]2)cc1)Nc1cc(C(F)(F)F)cc(C(F)(F)F)c1,52.1% (inactive)
11,O=C(CSc1nnc(-c2cccnc2SCc2ccccc2)o1)Nc1nc(Cl)cc(Cl)n1,98.3% (inactive)
12,N#CC[C@H](C1CCCC1)n1cc(-c2ncnc3[nH]ccc23)cn1,97.7% (inactive)
13,CN1CCN(/C=C2\CC(C(=O)NCc3ccc(Cl)cc3Cl)NC2=O)CC1 (centres undefined),103% (inactive)
14,Clc1ncn[nH]1,103% (inactive)
15,O=[N+]([O-])CC(c1ccccc1F)c1c[nH]c2ccccc12 (centres undefined),51.1% (inactive)
16,CCCCCC#CC(=O)O,97.4% (inactive)
17,O=C(Nc1cccc(Cn2c(=O)[nH]c3ccc(Oc4ncccn4)cc3c2=O)c1)c1cc(Cl)cc(Cl)c1,98.5% (inactive)
18,CCOc1ccccc1/C=N/Nc1nc2ccccc2o1,98.6% (inactive)
19,O=C(COc1ccc(/C=C2\Oc3ccccc3C2=O)cc1)Nc1nccs1,-36.2% (active)
20,CCN1CCN(C(=O)[C@@]2(C)CC[C@]3(C)CC[C@]4(C)C(=CC(=O)[C@@H]5[C@@]6(C)CC[C@H](OCCC#N)C(C)(C)[C@@H]6CC[C@]54C)[C@@H]3C2)CC1,90.3% (inactive)
21,Cc1ccccc1NC(=O)N/C(N)=N/c1nc2ccccc2s1,-23.2% (active)
22,CC1(C)C=CC[C@]2(C)[C@H]3CC[C@@H]4[C@H]5[C@H](C(=O)/C=C/c6cccnc6)CC[C@]5(CO)CC[C@@]4(C)[C@]3(C)CC[C@@H]12,-29.2% (active)
23,CCCCN(CCCC)c1ccc(C(=NC(C)CCCN(CC)CC)c2ccc(N(C)C)cc2)cc1 (centres undefined),-32.1% (active)
24,O=C1/C(=C/c2ccccc2[N+](=O)[O-])COc2ccc(O)c(O)c21,-29.2% (active)
